# Results: PubChem BioAssay (EPA / NIEHS)
# Active and inactive are the calls of the source. How the source made its calls: active means hit-call score of the fitted dose curve at least 0.9, where 1 is the maximum; inactive means score below 0.9.
# Assay: CEETOX_H295R_OHPROG: CeeTox H295R High-throughput Steroidogenesis Assay for OH-Progesterone (OHPROG) (AID 2283435)
# Settings: actives raise or lower the signal
# Experimental: CEETOX_H295R is a cell-based, multiplexed-readout assay that uses H295R, a human adrenal gland cell line, with measurements taken at 48 hours after chemical dosing in a 96-well plate.CEETOX_H295R_OHPROG is one of 23 assay component(s) measured or calculated from the CEETOX_H295R assay. It is designed to make measurements of hormone induction, a form of inducible reporter, as detected with absorbance signals by HPLC-MS-MS technology.Data from the assay component CEETOX_H295R_OHPROG was analyzed into 1 assay endpoint. This assay endpoint, CEETOX_H295R_OHPROG, was analyzed with bidirectional fitting relative to DMSO as the negative control and baseline of activity. Using a type of inducible reporter, gain or loss-of-signal activity using HPLC-MS-MS was used to understand synthesis of 17alpha-hydroxyprogesterone in H295R cell line at 48hr of chemical exposure. To generalize the intended target to other relatable targets, this assay endpoint is annotated to the steroid hormone intended target family, where the subfamily is progestagens.
# Cell culture and media preparation procedures were conducted in accordance with OECD Test No. 456 guidelines, with minor modifications. H295R cells (ATCC CRL-2128) were expanded for 5 passages and frozen in batches in liquid nitrogen. Prior to the steroidogenesis assay, H295R cells were thawed and passed at least 4 times. The maximum passage was 10. Cells were maintained in a 1:1 mixture of DMEM/F12 supplemented with 5ml/L ITS+ Premix (BD Bioscience) and 12.5 ml/L Nu-Serum (BD Bioscience). After seeding cells into 96-well plates at 50-60% confluency, cells were allowed to adhere overnight. Prior to chemical testing, culture medium was replaced with 175 uL medium containing 10 uM forskolin to stimulate steroidogenesis for 48 hours. Following prestimulation, forskolin medium was replaced with medium containing test chemical solubilized in DMSO (ensuring a final concentration of 0.1% DMSO). Test chemicals were incubated for 48 hours, then the medium was removed and split into 2 vials containing approximately 75uL each, and stored at -80 C prior to hormone analysis. For steroid quantification, media samples were shipped to OpAns, LLC (Durham, NC) on dry ice, and samples were thawed to room temperature prior to liquid-liquid extraction. Steroid hormones were extracted from media samples using methyl tertbutyl ether (MTBE). An extra derivatization with dansyl chloride was included for estrogen (estrone and estradiol) detection only. Steroid hormones were separated by HPLC, eluted using a reverse phase C18 gradient with electrospray positive ionization, followed by quantification by tandem mass spectrometry (MS/MS). Data were acquired on a MassHunter Workstation Acquisition version B03.01 (Agilent Technologies, Inc.) and processed using MassHunter Quantitative Analysis for QQQ. Accuracy was determined for each hormone analyte from 3 standards to determine upper and lower limits of quantification (ULOQ and LLOQ, respectively) using a 7-point standard curve. Precision and accuracy of the extraction and quantification methods were calculated as the percent relative standard deviation (%RSD) of the spiked standards and percent spiked standard recovered, respectively. […] Test medium was removed following chemical exposure, and cell viability was evaluated in the same wells by MTT. MTT procedures were as follows: after removal of test medium, 500 uL of 0.5 mg/ml of 3-[4,5-dimethylthiazol-2-y]2,5-diphenyltetrazoliumbromide solution was added to the cells. Following a 4-hour incubation at 37 C and 5% CO2 to allow formazan-crystal formation, the MTT solution was removed and blue formazan salt crystals were solubilized using 500uL anhydrous isopropanol with shaking for 20 minutes. Absorbance was read at 570 and 650nm using a Packard Fusion microplate reader. Background correction of absorbance units was used to determine percent change relative to controls. […]
Compound,AC50,outcome
CC(CN=Cc1ccccc1O)N=Cc1ccccc1O (configuration not stated),1.97 µM (active),–
CCCCCCCCN1CCCC1=O,–,inactive
CC(C)Nc1nc(N)nc(Cl)n1,–,inactive
BrCc1cccc(Oc2ccccc2)c1,36.5 µM (active),–
Cc1cc(=O)oc2cc(N(C)C)ccc12,50 µM (active),–
CC(C)(C)CC(C)(C)c1ccc(OCCOCC[N+](C)(C)Cc2ccccc2)cc1,–,inactive
CCC(C)c1cc([N+](=O)[O-])cc([N+](=O)[O-])c1OC(=O)OC(C)C (configuration not stated),–,inactive
CCOC(=O)[C@@H](C)Oc1ccc(Oc2nc3ccc(Cl)cc3o2)cc1,10.1 µM (active),–
C=C1CC[C@H](O)C/C1=C/C=C1\CCC[C@]2(C)[C@@H]([C@H](C)/C=C/[C@H](C)C(C)C)CC[C@@H]12,12.3 µM (active),–
CCc1cc(C(C)(C)C)c(O)c(C(C)(C)C)c1,–,inactive
CC1(C)C(=O)N(Cl)C(=O)N1Br,–,inactive
COCCc1ccc(OCC(O)CNC(C)C)cc1 (configuration not stated),50 µM (active),–
COc1ccc(N=Nc2cc(C)c(N=Nc3ccc(S(=O)(=O)O)cc3)cc2OC)cc1,34.6 µM (active),–
CC=Cc1ccc(OCC)c(O)c1,11 µM (active),–
OCc1cccc(Oc2ccccc2)c1,50 µM (active),–
COc1ccc(CCN2CCC(Nc3nc4ccccc4n3Cc3ccc(F)cc3)CC2)cc1,1.41 µM (active),–
Nc1ccc(N)c2c1C(=O)c1ccccc1C2=O,1.51 µM (active),–
